Source: PubChem (National Center for Advancing Translational Sciences (NCATS))
RGS4 inh: inhibitors of human regulator of G protein signaling 4 | P49798 | Transcreener GDP fluorescence polarization, RGS4-accelerated GTP hydrolysis | Potency, µM (highest dose often 114 µM), for the others: at the top dose activity change, negative = inhibition, most hits filed as inhibitors | 390,000 compounds, 0.039% hits | AID 504845; note: % is set by controls: 0 for no effect and ±100 for the full control effect; nearly all actives have a fitted effect of over 75% in size
Target sequence (P49798 whole entry, looked up): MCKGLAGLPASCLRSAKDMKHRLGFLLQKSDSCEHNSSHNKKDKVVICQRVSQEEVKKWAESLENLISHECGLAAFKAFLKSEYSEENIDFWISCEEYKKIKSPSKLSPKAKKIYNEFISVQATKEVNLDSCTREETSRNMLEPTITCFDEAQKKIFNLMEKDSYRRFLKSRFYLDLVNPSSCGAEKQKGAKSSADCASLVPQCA
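MLSMR compounds (23 nl, pin-transferred) preincubated 10 min at room temperature with a 500nM (2x) first reagent, then RGS4 at 900nM (2x) plus Transcreener GDP mix added; fluorescence polarization (620/688 nm) read before and after 90 min at 30 °C.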
KB-V1 MDR tox: kills drug-selected multidrug resistant KB-V1 cells; KB-V1 MDR cells viability, CellTiter-Glo, 72 h; Potency, µM (highest dose often 46.1 µM), usual class: cytotoxic; 400,000 compounds, 3.4% hits; note: % is set by controls: 0 for no effect and ±100 for the full control effect; nearly all actives have a fitted effect of over 60% in size
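Compound-treated KB-V1 multidrug-resistant cells, 72 h, 37 degrees C; viability by CellTiter-Glo. Fitted qHTS curves give the values.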
KB-3-1 tox: kills parental KB-3-1 adenocarcinoma cells | KB-3-1 viability, CellTiter-Glo ATP luminescence, 72 h | Potency, µM (highest dose often 46.1 µM), actives largely listed as cytotoxic | 400,000 compounds, 1.4% hits | AID 1347075; note: % is set by controls: 0 for no effect and ±100 for the full control effect; nearly all actives have a fitted effect of over 60% in size
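Here the drug-naive KB-3-1 line serves as comparator for MDR sub-line selectivity; cells received compound titrations, 72 h at 37 °C, then CellTiter-Glo readout.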
MCF10A rereplic: induces DNA re-replication in MCF 10a normal breast cells. MCF 10A DNA re-replication, Hoechst nuclear intensity, 48 h. Potency, µM (titrated, usually from 46.1 µM), for inactives: at the top dose activity, positive = re-replication, hits mostly activators. 350,000 compounds, 2.9% hits; note: % of control where 0% means no effect; nearly all actives have a fitted effect of over 50% in size
TSG101-PTAP inh: blocks PTAP/TSG101 interaction to inhibit HIV-1 budding; Q99816; Fluorescence polarization, FITC-PTAP peptide / Tsg101 binding; Potency, µM (highest dose often 115 µM), without a hit: top-dose activity change, negative = inhibition, most hits filed as inhibitors; 340,000 tested, under 10 active; active = well fitted inhibition curve with a large enough effect in the main read-out, with a control signal flat, not every such curve was filed as active; inconclusive = small, poorly fitted or top-dose-only effect, or effect the other way, or a change in a side signal; inactive = no such curve, though single readings can be large or run the other way; note: % of control where 0% means no effect
Target sequence (Q99816 whole entry, looked up): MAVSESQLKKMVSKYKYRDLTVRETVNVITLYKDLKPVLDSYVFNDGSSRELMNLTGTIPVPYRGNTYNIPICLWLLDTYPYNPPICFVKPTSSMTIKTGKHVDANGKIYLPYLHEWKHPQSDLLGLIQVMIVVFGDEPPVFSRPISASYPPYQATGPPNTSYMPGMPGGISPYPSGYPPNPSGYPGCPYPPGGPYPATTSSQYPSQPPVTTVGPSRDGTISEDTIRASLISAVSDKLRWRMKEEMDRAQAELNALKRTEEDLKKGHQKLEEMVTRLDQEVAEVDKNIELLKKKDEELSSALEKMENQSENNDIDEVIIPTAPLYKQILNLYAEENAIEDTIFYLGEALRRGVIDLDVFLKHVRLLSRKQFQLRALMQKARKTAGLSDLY
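FP read-out: FITC-PTAP peptide, 50 nM final, binding Tsg101 binding domain, 10 uM final; 20 min, r.t.; 10 mM HEPES pH 7.5, 0.15 M NaCl, 0.01% Tween 20, 3 mM EDTA, 0.1 mM TCEP.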
SW480 rereplic: induces DNA re-replication in SW480 colon adenocarcinoma cells. AID 624297. SW480 DNA re-replication, Hoechst DNA content imaging, 48 h. 340,000 compounds, 1.8% hits. Potency, µM (highest dose often 46.1 µM), inactives show at the highest dose re-replication activation, most hits filed as activators; note: % of control where 0% means no effect; nearly all actives have a fitted effect of over 55% in size
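250 cells/well; 23 nL cpd via pin tool; 48 hr, 37 C, 5% CO2; Hoechst 40 min; imager read of total nuclear intensity, ex 405/em 500-530 nm.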
* marks the source's active call; other numbers are inactive results; i = inactive; u = inconclusive; x = no result given; [ ] = dose if it differs, or a comment. In the library only some 6.6% were active in any assay of this set; here they are far more common. Unless noted, calls come from the whole dose curve; as a rule, active = well fitted curve in the direction sought with a large enough effect; inconclusive = small, poorly fitted or top-dose-only effect, or another doubt; inactive = no such curve, though single readings can be large; an effect the other way counts as inactive or inconclusive. Potency is the fitted concentration of half-maximal effect.

SMILES | RGS4 inh | KB-V1 MDR tox | KB-3-1 tox | MCF10A rereplic | TSG101-PTAP inh | SW480 rereplic
COCCn1c(N)c(C(=O)NCc2cccs2)c2nc3ccccc3nc21 | 5% | u | u | 8.2µM* | -4% | u
CCOC(=O)C1CCN(C(=O)Cn2nc(CC)n3c(cc4occc43)c2=O)CC1 | -3% | i | i | x | x | x
COc1ccccc1N=c1oc2cc(O)ccc2cc1C(N)=O | -25% | u | u | 18µM* | 0% | 11µM*
Cc1ccccc1-c1nc(C(N)=O)c2c(n1)n(-c1ccc3c(c1)OCO3)c(=O)n2C | u | i | i | x | x | x
CC(C)n1cnc2c(Nc3cccc(Cl)c3)nc(NCCCO)nc21 | 18% | i | i | 19% | 0% | u
Cc1ccc2sc(-c3ccc(NC(=O)/C=C\C(=O)O)cc3)nc2c1 | -37% | i | i | 23µM* | -2% | u
COc1ccccc1CNc1ncnc2c1c(-c1ccccc1)cn2-c1ccc(Br)cc1 | -2% | x | x | x | x | x
O=C(N/N=C/c1cccc2ccccc12)c1cc2ccccc2o1 | -30% | u | u | 12µM* | -9% | 114%
Cc1ccccc1OCc1nnc(SCc2cc(=O)c3ccccc3[nH]2)n1C | 0% | i | i | x | x | x
CCNc1nc(N)nc(-c2cc(Cl)ccc2O)n1 | -18% | u | u | u | -3% | -473%
Cc1ccsc1C(=O)OCC(=O)N(Cc1ccccc1)C(C)C | 10% | i | u | 7% | -2% | -7%
COc1cc(-c2cc3nc4ccccc4n3c(N)c2C#N)cc(OC)c1OC | 11% | u | i | u | -1% | u
CCOC1=C2CN(S(=O)(=O)c3ccc(C)cc3)[C@H](c3ccc(CC)cc3)C[C@@H]2N(S(=O)(=O)c2ccc(C)cc2)[C@H](c2ccccc2)C1 | x | i | i | x | x | x
Cc1ccc(-c2nnc(Nc3ccc(Br)cc3)c3ccccc23)cc1S(=O)(=O)NCC1CCCO1 (centres undefined) | -1% | i | i | x | x | x
CC(=O)Nc1ccc(NC2=C/C(=N/S(=O)(=O)c3cccs3)c3ccccc3C2=O)cc1 | 8% | i | 21µM* | 8.2µM* | 0% | 4.1µM*
CCOC(=O)c1c(-c2cccs2)csc1NC(=O)CN1CC(C)OC(C)C1 (centres undefined) | -9% | i | i | 21µM* | -11% | u
COc1ccc([C@H]2CC(=O)C=C(c3cc(C=O)ccc3OC)C2)cc1 | 11% | u | 16µM* | u | -2% | 9.2µM*
COc1cccc(-c2nnc(Nc3nc4c(F)cccc4s3)o2)c1 | -14% | i | i | 16µM* | -6% | 7%
COc1cccc(CNc2nc3cc(-c4ccccc4)sc3c(=O)n2C)c1 | x | 2.3µM* | 7.3µM* | x | x | x
COc1ccc(C2=CC(=O)N(Nc3ccccc3)C2=O)cc1 | -84% | i | i | u | -1% | 4.1µM*
O=C(CN1c2ccccc2Sc2ccccc21)NNC(=O)Nc1ccc(Cl)c(Cl)c1 | 10% | i | i | 16µM* | -2% | u
COc1ccc(-c2cc(C(=O)N(C)CC(=O)Nc3ccccc3Br)c3ccccc3n2)cc1OC | -3% | 9.2µM* | i | -2% | -4% | -29%
CCn1c(C(=O)Nc2cc(C)cc(C)c2)cc2sc(Cl)cc21 | 35% | u | i | x | x | x
CCOc1ccccc1NC(=O)Cc1csc(COc2cccc(C)c2)n1 | 8% | x | x | x | x | x
CCc1cc2c(=O)c(-c3cnn(-c4ccccc4)c3)c(C)oc2c(CN2CCCCC2)c1O | -7% | i | i | u | 0% | 2%
SMILES | RGS4 inh | KB-V1 MDR tox | KB-3-1 tox | MCF10A rereplic | TSG101-PTAP inh | SW480 rereplic
c1ccc(-c2c[n+]3c(n2-c2ccccc2)SCC3)cc1 | -1% | u | 3.3µM* | 12% | -7% | 21%
Cc1nnc(SCC(=O)Nc2ccc(N(C)C)cc2)[nH]c1=O | -40% | i | i | x | x | x
Cc1cc(C(=O)CN2C(=O)C(=O)N(Cc3ccccc3)C2=O)c(C)n1Cc1ccc(F)cc1 | 5% | i | u | 5.2µM* | -3% | u
Nc1c(C(=O)N2CCCCC2)sc(=S)n1-c1ccccc1 | u | 18µM* | i | u | -2% | -1%
Cc1ccc(OCC(=O)NCC(=O)OCc2cc(=O)n3nc(CC(C)C)sc3n2)cc1 | -21% | i | i | x | x | x
COc1ccc(/C=C/C(=O)c2ccc3c4c(cccc24)CC3)cc1 | -51% | u | u | 18µM* | 1% | u
Cc1ccc(-c2nnc3c4ccccc4c(C)nn23)cc1NC(=O)c1ccccc1Cl | -14% | x | x | x | x | x
Cc1cc(=O)c2ccccc2[nH]1 | 29% | i | i | -1% | -9% | 2%
N#CC1=C(N)NC(SCc2ccccc2)=C(C#N)C12CCCC2 | u | u | u | 18µM* | -8% | u
Cc1ccc(-c2ccc(=O)n(Cc3cccc(Br)c3)n2)cc1 | -10% | 16µM* | u | u | -5% | u
CC1CCN(S(=O)(=O)c2ccc3c(ccn3CCC(=O)NCc3ccccc3F)c2)CC1 | -12% | i | i | x | x | x
Cc1ccc(C)c2sc(NC(=O)C3CC3)nc12 | 1% | i | i | -3% | -1% | -4%
Cc1ccc2nc3c(c(N)c2c1)CCN3C | 2% | i | i | 23µM* | 0% | 28%
CCOC(=O)Cc1nnc(NC(=O)c2ccccc2OC)s1 | 21% | i | i | -2% | -7% | -4%
Cc1ccc(S(=O)(=O)Nc2ccc3ccccc3c2[N+](=O)[O-])cc1 | 4% | i | i | 18µM* | -2% | -4%
C=C(C)Cc1c(C)c(C#N)c2[nH]c3ccccc3n2c1=O | 2%[56.9 µM] | u | u | u | -1% | 8%
Cc1cc(/C=C2\SC(=S)NC2=O)c(C)n1-c1cccc(O)c1 | 7%[11.4 µM] | i | i | 12% | -5% | 6%
